AF4-AF9 inh: blocks AF4 peptide binding to human AF9; AlphaScreen, biotin-AF4 peptide binding to FLAG-AF9; hit rate 0.47% among 350,000; P42568; inhibition, % at 10 µM;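 active = every replicate reaching a set inhibition limit, whatever the replicate mean, cut at about 25% in these data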
Casp6 inh: blocks human caspase-6 cleavage activity; hit rate 0.53% among 350,000; AID 686996; inhibition, % at 12.5 µM; purified caspase-6, Z-VEID-R110 cleavage fluorescence;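 active = mean inhibition across replicates at least about 35%, with every replicate also reaching that limit, limit read from the data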
rRNA inh HTS: inhibits bacterial ribosomal RNA function over humanized ribosomes; AID 720706; hit rate 1.6% among 350,000; E. coli WT GFP vs humanized-ribosome RFP mutants, fluorescence, 24 h; hits give low values; DMSO median 0, no signal -100; GFP signal change (wild-type ribosome), % (test concentration not listed);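 active = significant combined selectivity score with lowered wild-type GFP, culture density cut under 30%, mutant RFP and density less affected; inactive = any of these conditions unmet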
NSD2 HMT inh: NSD2 (human) methyltransferase inhibition. O96028. NSD2 peptide methylation, AlphaScreen, 120 min. inhibition, % at 12.5 µM. hit rate 0.54% among 310,000; in the data active = inhibition above about 50%
RAD52 inh: blocks human RAD52 DNA annealing | P43351 | recombinant RAD52 DNA annealing, FRET fluorescence | inhibition, % at 18.7 µM | hit rate 0.46% among 360,000;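 active = every replicate showing at least 50% inhibition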
Target sequence (P43351 whole entry, looked up): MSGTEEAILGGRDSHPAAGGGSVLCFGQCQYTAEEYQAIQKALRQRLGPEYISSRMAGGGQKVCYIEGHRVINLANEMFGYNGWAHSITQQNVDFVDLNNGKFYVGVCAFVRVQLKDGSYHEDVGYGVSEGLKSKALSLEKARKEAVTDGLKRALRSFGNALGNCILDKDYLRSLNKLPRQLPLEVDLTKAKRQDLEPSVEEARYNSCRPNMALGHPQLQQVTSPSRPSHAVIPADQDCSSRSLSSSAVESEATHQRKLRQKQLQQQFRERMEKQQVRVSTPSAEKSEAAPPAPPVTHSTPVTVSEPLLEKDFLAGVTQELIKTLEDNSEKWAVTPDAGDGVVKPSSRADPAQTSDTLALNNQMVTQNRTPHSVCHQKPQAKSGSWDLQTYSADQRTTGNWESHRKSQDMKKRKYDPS
A number is an active result; – = inactive; · = not tested or not shown. In the library only some 2.5% were active in any assay of this set; here they are far more common.

SMILES	AF4-AF9 inh	Casp6 inh	rRNA inh HTS	NSD2 HMT inh	RAD52 inh
Cc1ccc(S(=O)(=O)N(C)C[C@H]2OCCCC[C@H](C)Oc3ccc(NS(C)(=O)=O)cc3C(=O)N([C@@H](C)CO)C[C@H]2C)cc1	–	–	–	·	–
CCOc1ccc(CNC(=O)CS(=O)(=O)Cc2nc(-c3ccc(OC)cc3)oc2C)cc1	48	–	–	·	–
O=C(CC(F)(F)F)N1C[C@@H]2[C@H](c3ccccc31)[C@@H](CO)N2C(=O)C1CCOCC1	–	–	–	·	–
CCOC(=O)c1c(NC(C)=O)sc(/C(C)=N/Nc2ccc(C(=O)O)cc2)c1C	–	–	-17	–	–
O=C1C2CC=C(Cl)CC2C(=O)N1CCc1c[nH]c2ccccc12 (centres undefined)	–	–	-26	–	–
CC(C)NC(=O)Nc1cccc2c1O[C@@H](CN(C)CC1CCCCC1)[C@H](C)CN([C@@H](C)CO)C2=O	–	–	–	·	–
C=CCn1c(=S)sc2c(=O)[nH]cnc21	–	–	-23	–	–
Cc1ccc(NC(=O)COC(=O)c2ccccc2Cl)cc1S(=O)(=O)N(C)C	–	·	-34	–	–
O=[N+]([O-])c1cc2c(cc1/C=N/NS(=O)(=O)c1ccc(Br)cc1)OCO2	–	44	–	–	–
Cc1cc2c(=Cc3ccc(N(C)C)cc3)c3ccccc3n2[n+]1C	30	–	–	55	–
O=C(NC(=S)Nc1ccc(S(=O)(=O)Nc2nccs2)cc1)c1ccccc1	·	·	·	–	·
CC[C@H]1C/C=C\C[C@@H](c2ccc(F)cc2)NC(=O)CCC(=O)N1	·	·	–	·	·
CC=Cc1ccc2n(c1=O)C[C@H]1[C@H](CO)[C@@H](C(=O)Nc3ccccc3)N(CC)[C@@H]21 (mixture of isomers)	–	–	–	·	–
O=C(O)C/C(=C\c1cccc(NC(=O)c2ccccc2Cl)c1)c1nc2ccccc2s1	–	–	-35.0	–	–
C[C@@H]1CCCCO[C@H](CN(C)C)[C@H](C)CN([C@H](C)CO)C(=O)c2cc(NS(=O)(=O)c3cn(C)cn3)ccc2O1	–	–	–	·	–
COCC(=O)N1CC2(CCN(Cc3ccc(Cl)cc3)CC2)c2c([nH]c3cc(OC)ccc23)[C@@H]1CO	–	–	–	·	–
C[C@H](CO)N1C[C@H](C)[C@@H](CN(C)Cc2ccc(Oc3ccccc3)cc2)Oc2ccc(NC(=O)c3ccncc3)cc2CC1=O	–	–	–	·	–
Cc1ccc2nc(N/C(=N/S(=O)(=O)c3cccs3)c3ccccc3Cl)sc2c1	–	–	-32.3	–	–
COCCCN(C(=S)Nc1cc(Cl)cc(Cl)c1)C(C)c1ccncc1 (centres undefined)	–	–	–	–	–
COc1cc(SC)ccc1C(=O)N1CCN(c2ccccc2F)CC1	–	–	-24	–	–
CO[C@H]1/C=C/O[C@@]2(C)Oc3c(C)c(O)c4c(O)c(c(C=NN5CCN(C)CC5)c(O)c4c3C2=O)NC(=O)/C(C)=C\C=C\[C@H](C)[C@H](O)[C@@H](C)[C@@H](O)[C@@H](C)[C@H](OC(C)=O)[C@@H]1C	31.2	–	·	·	–
Nc1nn(-c2ccccc2)c(N)c1N=Nc1ccc2c(c1)OCO2	·	·	·	–	·
COc1cc(/C=N/NC(=O)c2ccncc2)c([N+](=O)[O-])cc1OC	–	–	–	–	–
CC(C)NC(=O)c1ccccc1NC(=O)C1CC(=O)N(C(C)C)C1 (centres undefined)	–	–	–	–	–
CSc1nc(SC(C)C(=O)O)c2c3c(sc2n1)COC(C)(C)C3 (centres undefined)	–	–	-23	–	–
SMILES	AF4-AF9 inh	Casp6 inh	rRNA inh HTS	NSD2 HMT inh	RAD52 inh
CCCCn1c(N)c(N(CCOC)C(=O)COC(=O)c2cc(CCC)c(C)s2)c(=O)[nH]c1=O	41	–	–	–	–
N#C/C(=C\c1cccc(Oc2ccccc2)c1)C(=O)N1CCOCC1	–	–	-25	–	–
C[C@H]1CN([C@@H](C)CO)C(=O)c2cccc(NS(=O)(=O)c3cn(C)cn3)c2O[C@@H]1CN(C)Cc1ccc(C(=O)O)cc1	–	–	–	·	–
COc1ccc(NC(=O)Nc2cccc3c2O[C@@H](CN(C)C(=O)Nc2ccc(C(F)(F)F)cc2)[C@@H](C)CN([C@H](C)CO)C3=O)cc1	·	·	–	·	·
CN1C(=O)[C@@H]2[C@@H](CC(COc3ccccc3)=C3[C@@H](c4ccccc4)OB(O)C[C@@H]32)C1=O	–	–	·	·	–
C=C(C)C(=O)Nc1cccc(C2=NOC3(C2)C[C@H](C(N)=O)N(C(=O)/C=C/C)C3)c1 (some centres undefined)	–	53	–	·	–
O=C(NC(=S)N1CCN(C/C=C/c2ccccc2)CC1)c1ccc(Cl)nc1	–	–	-49	–	–
O=S(=O)(c1ccc(F)cc1)N1CCCCN2[C@@H](CO)[C@H](c3ccc(C#CC4CC4)cc3)[C@@H]2C1	–	–	–	·	–
CC(=O)NC(=C(Cl)Cl)S(=O)(=O)c1ccccc1	–	–	–	–	–
Cc1ccc([N+](=O)[O-])cc1S(=O)(=O)NCCc1c(C)[nH]c2c(C)cccc12	–	–	-20.2	–	–
Cc1cc(/C=N/Nc2ccc([N+](=O)[O-])cn2)c(C)n1-c1ccc(C(=O)O)cc1	–	43	–	–	–
O=S(=O)(Nc1ccccc1)c1ccc2c(c1)CCO2	48	–	–	–	–
COc1ccc(C(=O)NC(=S)Nc2ccc(CN3CCCCC3)cc2)cc1Cl	–	–	-20.3	–	–
CC(C)NC(=O)N1CC2(C1)[C@@H](c1ccccc1)[C@@H](CO)N2C(=O)C1CCC1	·	·	–	·	·
COc1ccc(N2C(=O)Cc3ccccc3C2=O)cc1	–	43	–	–	–
Cc1nc2ccccn2c1C(=O)CSc1ccccc1	–	–	-37	–	–
COc1ccc(-c2nc3ccccc3nc2-c2ccc(OC)cc2)cc1	–	–	–	–	–
Cc1nc(C(=O)NNC(=O)c2ccc(Cl)cc2)c(C(F)(F)F)o1	–	–	-30	–	–
CCN(CC(=O)NC(C)(C)C)Cc1nc2c(Br)cc(Br)cc2c(=O)[nH]1	–	–	-29	·	–
COCC(=O)N1C[C@H](C)[C@@H](OC)CN(C)C(=O)c2cc(NC(=O)Nc3ccccc3)ccc2OC[C@H]1C	–	·	–	·	–
Cn1ccnc1SCC(=O)c1ccc(O)cc1	–	–	–	–	–
Fc1cnc(N2CCc3ccccc32)nc1N1CCc2ccccc21	·	·	·	–	·
CN(C)C(=O)COC(=O)/C=C/c1cn(-c2ccccc2)nc1-c1cccs1	–	–	-32	·	–
CC(=O)c1ccccc1OCC(O)CN1CCN(CCN2C(=O)c3cccc4cccc(c34)C2=O)CC1 (centres undefined)	–	–	–	–	–
COc1ccc(NC(=O)/C(C#N)=C\c2ccc(Br)o2)cc1	–	45	–	–	–
SMILES	AF4-AF9 inh	Casp6 inh	rRNA inh HTS	NSD2 HMT inh	RAD52 inh
C=C(C)C(=O)Nc1cccc(C2=NOC3(C2)C[C@@H](C(N)=O)N(C(=O)/C=C/CC)C3)c1 (some centres undefined)	–	44	–	·	–
Cc1noc(C)c1NC(=O)N(C)C[C@@H]1Oc2c(NC(=O)Nc3ccc(F)cc3)cccc2C(=O)N([C@H](C)CO)C[C@@H]1C	–	–	–	·	–
CC(C)c1cc(C(=O)N2CCCC(C(=O)c3ccc4ccccc4c3)C2)on1 (centres undefined)	–	–	–	·	–
CCCN(C)C[C@H]1Oc2ncc(C#CC3CC3)cc2C(=O)N([C@H](C)CO)C[C@H]1C	·	·	–	·	·
CN1N=C2c3ccccc3CCC2C1c1ccc(C(F)(F)F)cc1 (centres undefined)	·	·	·	–	·
COc1ccc2c3c(n(C)c2c1)[C@H](CO)N(Cc1ccc2c(c1)OCO2)CC31CN(C(=O)c2ccc3c(c2)OCO3)C1	–	–	–	·	–
